The supplement of paper PMC10981050
Where “and” joins values, the source holds several entries; their conditions need not be identical. Identical values can stand only once. Counter-ions that a name gives are not always drawn.

Tests used:
Experiment in all cases: cell viability relative to vehicle control; higher = less cytotoxic
Conditions in all cases: 10 µM
K562 = system: K562
In short: (§1)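 Four leukaemia lines, as CRISPR-edited mutant clones and isogenic wild-type clones, were tested against Selleck bioactive, kinase and epigenetic probe libraries after removal of identity-inconsistent compounds. Cells were exposed to a single 10 µM dose for 48 h, and CellTiter-Glo luminescence was then read. Viability was calculated relative to the on-plate vehicle control.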

MARIMO = system: MARIMO
In short: as §1

MOLM14 = system: MOLM14
In short: as §1

OCI-AML2 = system: OCI-AML2
In short: as §1

SMILES | cell viability (K562; SRSF2 genotype: SRSF2 P95H/wt) | cell viability (K562; SRSF2 genotype: SRSF2 wt/wt) | cell viability (MARIMO; SRSF2 genotype: SRSF2 P95H/wt) | cell viability (MARIMO; SRSF2 genotype: SRSF2 wt/wt) | cell viability (MOLM14; SRSF2 genotype: SRSF2 P95H/wt) | cell viability (MOLM14; SRSF2 genotype: SRSF2 wt/wt) | cell viability (OCI-AML2; SRSF2 genotype: P95H/wt) | cell viability (OCI-AML2; SRSF2 genotype: wt/wt)
CC(CCC(=O)NCCS(=O)(=O)O)C1CCC2C3C(O)CC4CC(O)CCC4(C)C3CCC12C (centres undefined) [Sodium Tauroursodeoxycholate (TUDC)] | 91.6% and 88.5% | 89.8% | 94% | 103% | 91.7% | 91.2% | 90.3% | 89.4%
C=C(C)[C@@H]1CC[C@]2(C(=O)O)CC[C@]3(C)[C@H](CC[C@@H]4[C@@]5(C)CC[C@H](O[C@@H]6OC[C@H](O)[C@H](O)[C@H]6O[C@@H]6O[C@@H](C)[C@H](O)[C@@H](O)[C@H]6O)[C@@](C)(CO)[C@@H]5CC[C@]43C)[C@@H]12 [Pulchinenoside A] | 97.5% and 96.7% | 92% | 93.9% | 106% | 102% | 96.6% | 94.6% | 105%
CCCCNc1ncc2c(-c3ccc(CN4CCN(C)CC4)cc3)cn([C@H]3CC[C@H](O)CC3)c2n1 | 5.45% and 6.26% | 6.13% | 8.07% | 5.67% | 0.26% | 0.23% | 1.56% | 5.54%
O=CO [Formate] | 101% and 91.4% | 99% | 97.5% | 104% | 102% | 106% | 96.7% | 96%
NC[C@@](O)(c1ccc(Cl)cc1)c1ccc(-c2cn[nH]c2)cc1 | 34.7% and 19.4% | 13% | 52.9% | 56.4% | 29.3% | 25.6% | 13.8% | 17.4%
CN1CCC(=C2c3ccccc3CC(=O)c3sccc32)CC1 [Ketotifen fumarate (Zaditor)] | 104% and 101% | 97.7% | 94.7% | 104% | 94.6% | 101% | 91% | 107%
C/C=C(/C)C(=O)O[C@H]1c2cc(OC)c(OC)c(OC)c2-c2c(cc3c(c2OC)OCO3)C[C@H](C)[C@]1(C)O [Schisantherin B] | 98.1% and 96.8% | 93.7% | 93% | 94.1% | 82.8% | 92.6% | 97.1% | 97%
CC(=O)OCC1=C(C(=O)O)N2C(=O)[C@@H](NC(=O)CSc3ccncc3)[C@H]2SC1 [cephapirin sodium] | 102% and 105% | 105% | 106% | 107% | 99.5% | 105% | 117% | 101%
COc1ncc(-c2ccc3nccc(-c4ccnnc4)c3c2)cc1NS(=O)(=O)c1ccc(F)cc1F | 31.8% and 30.2% | 34.8% | 26.4% | 24.1% | 1.48% | 11.9% | 0.26% | 1.55%
OC(c1cc(C(F)(F)F)nc2c(C(F)(F)F)cccc12)C1CCCCN1 (centres undefined) [Mefloquine HCl] | 0.97% and 1.02% | 0.97% | 0.56% | 0.87% | 0.48% | 0.44% | 0.35% | 1.68%
O=C(O)Cc1cccc2ccccc12 [1-Naphthaleneacetic acid] | 98% and 100% | 98.1% | 95.7% | 98.3% | 106% | 97.5% | 104% | 97.4%
Cc1ccc(-c2c(-c3nn(C)c4ncnc(N5CC[C@H](N6CCCCC6)C5)c34)cnn2C)cc1 | 92.8% and 98% | 105% | 96.5% | 98.5% | 95.1% | 101% | 103% | 102%
C[C@@H]1O[C@@H](O[C@@H]2[C@@H](O)[C@H](OCCc3ccc(O)c(O)c3)O[C@H](CO)[C@H]2OC(=O)/C=C/c2ccc(O)c(O)c2)[C@H](O)[C@H](O)[C@H]1O [Verbascoside] | 86.6% and 86% | 87.4% | 82.8% | 92.3% | 81.9% | 92.9% | 92.7% | 92.5%
O=C(/C=C\n1cnc(-c2cc(C(F)(F)F)cc(C(F)(F)F)c2)n1)NNc1ccccn1 [Verdinexor (KPT-335)] | 11.8% and 21.6% | 14.7% | 24.4% | 22.1% | 2.16% | 1.01% | 4.7% | 9.56%
Cc1cccc2c3c(ccc12)C1=C(C(=O)C3=O)[C@@H](C)CO1 [Dihydrotanshinone I] | 3.54% and 3.11% | 2.64% | 7.76% | 7.12% | 0.56% | 0.4% | 0.43% | 2.86%
C[C@H]1[C@H](OC(=O)CCC(=O)O)O[C@@H]2O[C@@]3(C)CC[C@H]4[C@H](C)CC[C@@H]1[C@@]24OO3 [Artesunate] | 43.3% and 38.6% | 41.2% | 42.7% | 37.8% | 34.5% | 28.3% | 2.96% | 17.9%
O=C1CCc2ccc(OCCCCN3CCN(c4cccc(Cl)c4Cl)CC3)cc2N1 [Aripiprazole (Abilify)] | 90.5% and 93% | 93.2% | 86.8% | 80.1% | 86.5% | 98% | 47.1% | 75.5%
CN[C@H]1C(=O)N[C@@H]2Cc3ccc(cc3)Oc3cc4cc(c3O[C@@H]3O[C@H](C(=O)O)[C@@H](O)[C@H](O)[C@H]3NC(=O)CCCCCCCCC(C)C)Oc3ccc(cc3Cl)[C@@H](O)[C@@H]3NC(=O)[C@H](NC(=O)[C@@H]4NC(=O)[C@@H](NC2=O)c2cc(cc(O)c2Cl)Oc2cc1ccc2O)c1ccc(O)c(c1)-c1c(O[C@H]2O[C@H](CO)[C@@H](O)[C@H](O)[C@@H]2O)cc(O)cc1[C@@H](C(=O)NCCCN(C)C)NC3=O [Dalbavancin] | 97.1% and 89.6% | 94.9% | 95.8% | 103% | 96.6% | 97.9% | 86.5% | 106%
CC1(C)S[C@@H]2[C@H](NC(=O)[C@H](C(=O)O)c3ccsc3)C(=O)N2[C@H]1C(=O)O [Ticarcillin sodium] | 95.6% and 98.8% | 104% | 101% | 95.7% | 96.3% | 101% | 98.2% | 89.6%

SMILES | cell viability (K562; SRSF2 genotype: SRSF2 P95H/wt) | cell viability (K562; SRSF2 genotype: SRSF2 wt/wt) | cell viability (MARIMO; SRSF2 genotype: SRSF2 P95H/wt) | cell viability (MARIMO; SRSF2 genotype: SRSF2 wt/wt) | cell viability (MOLM14; SRSF2 genotype: SRSF2 P95H/wt) | cell viability (MOLM14; SRSF2 genotype: SRSF2 wt/wt) | cell viability (OCI-AML2; SRSF2 genotype: P95H/wt) | cell viability (OCI-AML2; SRSF2 genotype: wt/wt)
O=C(Nc1ccc(OC(F)(F)F)cc1)c1sccc1NCc1ccnc2ccccc12 | 44.9% and 48.7% | 43.4% | 49.2% | 42.3% | 39% | 29.1% | 24% | 27.2%
O=C(Nc1ccc(Br)cc1)c1ccc(Br)c(S(=O)(=O)NCc2ccccc2)c1 | 83.5% and 88.7% | 86.8% | 88.5% | 93.7% | 96.9% | 96% | 76.2% | 76%
CC(=O)c1ccc(O)c(C(=O)O)c1 [5-Acetylsalicylic acid] | 110% and 106% | 98% | 106% | 112% | 101% | 107% | 102% | 105%
OC[C@H]1O[C@H](OC[C@H]2O[C@H](OC[C@H]3O[C@H](O[C@]4(CO)O[C@H](CO)[C@@H](O)[C@@H]4O)[C@H](O)[C@@H](O)[C@@H]3O)[C@H](O)[C@@H](O)[C@H]2O)[C@H](O)[C@@H](O)[C@H]1O [Stachyose] | 106% and 100% | 99.7% | 102% | 109% | 97.3% | 105% | 94.5% | 93.5%
C[C@@H](O)[C@H]1C(=O)N2C(C(=O)O)=C(S[C@@H]3CN[C@H](CNS(N)(=O)=O)C3)[C@H](C)[C@H]12 [Doripenem Hydrate] | 95.8% and 101% | 94.1% | 94.6% | 101% | 103% | 97.5% | 96.4% | 99%
CC(C)N(CCCCOCC(=O)NS(C)(=O)=O)c1cnc(-c2ccccc2)c(-c2ccccc2)n1 [Selexipag] | 110% and 100% | 100% | 97% | 109% | 97.6% | 98.2% | 96.9% | 109%
C/C(=C\C(=O)OCCCCCCCCC(=O)O)C[C@@H]1OC[C@H](C[C@@H]2O[C@H]2[C@@H](C)[C@H](C)O)[C@@H](O)[C@H]1O [Mupirocin] | 98.8% and 99.8% | 101% | 103% | 103% | 97.7% | 103% | 100% | 92%
CC(/C=C/C=C(\C)C(=O)O[C@@H]1O[C@H](CO)[C@@H](O)[C@H](O)[C@H]1O)=C\C=C\C=C(C)\C=C\C=C(/C)C(=O)O[C@@H]1O[C@H](CO[C@@H]2O[C@H](CO)[C@@H](O)[C@H](O)[C@H]2O)[C@@H](O)[C@H](O)[C@H]1O [Crocin II] | 109% and 106% | 99.8% | 104% | 110% | 87.5% | 104% | 97.4% | 106%
Clc1ccc(C(Cn2ccnc2)OCc2c(Cl)cccc2Cl)c(Cl)c1 (centres undefined) [Isoconazole nitrate (Travogen)] | 73.3% and 76.4% | 68.3% | 70.2% | 73.2% | 77.6% | 79.6% | 75.9% | 69.7%
O=C1OC(COc2ccccc2[N+](=O)[O-])CC1Cc1ccccc1 (centres undefined) | 95.1% and 98.1% | 101% | 93.5% | 103% | 108% | 106% | 117% | 103%
Nc1c(CC(=O)O)cccc1C(=O)c1ccc(Br)cc1 [Bromfenac Sodium] | 106% and 105% | 97.3% | 105% | 98.3% | 102% | 102% | 107% | 104%
O=C(Nc1nccs1)C(c1cc(F)ccc1O)N1Cc2ccccc2C1=O (centres undefined) | 103% and 94.9% | 96.6% | 94.6% | 105% | 98% | 97.6% | 93.9% | 100%
CN1CCCN(C(=O)c2cccc(-c3ccc(/C=C4/C(=O)Nc5ccc(Cl)cc54)o3)c2)CC1 | 0.32% | 0.41% | 0.26% | 0.37% | 0.32% | 0.29% | 0.21% | 0.42%
CC(=N)NCc1cccc(CN)c1 | 103% and 97.3% | 91.8% | 96.3% | 100% | 95.6% | 97.8% | 95.4% | 101%
CNC(=O)Nc1ccc(-c2nc(N3CC4CCC(C3)O4)c3cnn(C4CCC5(CC4)OCCO5)c3n2)cc1 | 40.7% and 42.8% | 34.4% | 57.6% | 45% | 36% | 28.1% | 29% | 28.7%
CC(C)c1c(C(=O)Nc2ccccc2)c(-c2ccccc2)c(-c2ccc(F)cc2)n1CC[C@@H](O)C[C@@H](O)CC(=O)O [Atorvastatin calcium (Lipitor)] | 67.2% and 88.5% | 56.9% | 52% | 50.4% | 67.7% | 91.5% | 41.1% | 45.6%
O=CCc1ccccc1 [Phenylacetaldehyde] | 99.4% and 97.2% | 92.8% | 97.5% | 95.2% | 107% | 97.2% | 99.5% | 93.5%
CC1(C)S[C@@H]2[C@H](NC(=O)[C@H](N)c3ccccc3)C(=O)N2[C@H]1C(=O)OCOC(=O)[C@@H]1N2C(=O)C[C@H]2S(=O)(=O)C1(C)C [Sultamicillin] | 100% and 98.8% | 106% | 93.1% | 101% | 97.2% | 102% | 103% | 116%
Cc1ccc(NC(=O)c2ccc(CN3CCN(C)CC3)cc2)cc1Nc1nccc(-c2cccnc2)n1 [Imatinib Mesylate (STI571)] | 11.9% and 25.7% | 16.7% | 103% | 104% | 80.7% | 94% | 82.3% | 78%
